Screening results deposited in PubChem BioAssay by several laboratories.
cytoskel mod – cytoskeleton assembly modification; inhibition, % at 2 µM; actives 0.18% (n = 91,000); HUVEC TNFa F-actin phalloidin imaging, high content;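 active = inhibition above the batch mean plus 3 SD and confirmed as a hit by visual image inspection, cut at about 30% in these data, passing the limit was not always enough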
Measles CPE – protection of cells from measles virus; Measles virus-infected cells, CPE protection, absorbance; protection (pct of control), % at 4 µM; actives 1.5% (n = 140,000); in the data active = protection mostly above about 24%, no sharp cut-off; inactive = mostly below about 26%
Numbers without * were called inactive; · = no result given. The list is not random: actives were taken first. Their share in the collection is about 1.5%.

SMILES	cytoskel mod	Measles CPE
CC(C)NC(=S)NCc1cccnc1	·	50.7*
O=C(Cc1cccs1)Nc1nnc(SCc2ccc(C(F)(F)F)cc2)s1	·	8.0
Cc1ccc2oc(-c3ccc(C)c(NC(=O)Cc4cccs4)c3)nc2c1	16.9	8.2
CCOC(=O)[C@@H]1C(c2c(OC)cc(OC)cc2OC)=NO[C@@H]1C(=O)OCC	·	3.5
Cc1ccc(N2CC(C(=O)Nc3cc(C)on3)CC2=O)cc1 (stereo unspecified)	12.8	4.8
COc1ccc(CCN(CC(=O)NC2CCCC2)C(=O)CCC(=O)Nc2cc(C)on2)cc1OC	·	22.4*
CC(C)CCNC(=O)CCCOc1ccccc1	-28.4	45.3*
CC(C)NS(=O)(=O)c1ccc(NC(=O)NC2CCCCC2)cc1	·	7.2
Cc1ccc(-c2nnc(SCC(=O)NC3CCS(=O)(=O)C3)nc2-c2ccc(C)cc2)cc1 (stereo unspecified)	·	3.1
COC(=O)Cc1ccc(NC(=S)N2CCN(c3ccc(OC)cc3)CC2)cc1	·	34.1*
O=C(Nc1ccc(NC(=O)C2CC2)nc1)c1cccs1	-21.7	56.7*
Cc1noc(C)c1S(=O)(=O)N1CCC(C(=O)N2CCN(C3CCCC3)CC2)CC1	4.5	43.3*
C=CCN1C(=O)C(CC(=O)Nc2ccccc2)SC1=Nc1ccc(S(N)(=O)=O)cc1 (stereo unspecified)	3.2	22.2
O=C(O)CSc1nc(C(F)(F)F)cc(=O)n1-c1ccccc1	5.3	49.4*
O=C(COc1ccccc1)NC1=NCCS1	1.0	77.7*
CC(C)n1nc(C(=O)Nc2nnc(SCc3c(Cl)cccc3Cl)s2)c2ccccc2c1=O	-11.9	2.7
O=C(C1CC1)N1CCN=C1SCc1ccc(F)cc1	18.0	6.7
C/C(=C\C(=O)c1ccc(C)o1)Nc1ccc2c(c1)OCO2	3.9	4.4
CCOC(=O)c1[nH]c2ccccc2c1NC(=O)c1ccc(S(=O)(=O)N2CCCC2)cc1	·	21.1*
Nc1nc(SCc2ccc(Cl)cc2Cl)n[nH]1	1.6	4.5
COc1cc(NC(=S)N2CCCC(CO)C2)c(OC)cc1Cl (stereo unspecified)	·	5.1
Cc1cc(C)nc(SCc2ccc(C(=O)N/N=C/C3CCCCC3)cc2)n1	·	12.3
COc1ccc(S(=O)(=O)N2CCCCC2)cc1	-41.6	13.4
OC(Cc1nc2ccccc2[nH]1)c1ccccc1Cl (stereo unspecified)	14.0	51.3*
O=C(c1ccc2c(=O)n3c(nc2c1)CCCCC3)N1CCN(C(c2ccccc2)c2ccccc2)CC1	-0.3	42.4*
SMILES	cytoskel mod	Measles CPE
COc1cccc(C(=O)Nc2ccc(S(=O)(=O)Nc3nccc(C)n3)cc2)c1	·	29.8*
c1ccc(-c2nc(N3CCCCCC3)nc(-n3ccnc3)n2)cc1	4.4	6.7
COc1ccc(NC(=O)[C@@H](NC(=O)c2ccccc2)C(C)C)cc1S(=O)(=O)N1CCCCC1	·	13.7
Cc1ccsc1C(=O)NNC(=O)C1CC=CCC1C(=O)O (stereo unspecified)	·	8.6
O=C(NCCc1ccccc1)c1cccnc1N1CCCCCC1	-41.1	36.1*
COC(=O)c1ccc(NC(=O)C(=O)N2CCN(C(=S)Nc3ccc(C)cc3)CC2)cc1	·	12.0
O=[N+]([O-])c1ccc2nccn2c1	25.7	11.2
CCOC(=O)CSc1nnc(-c2ccc(Cl)cc2Cl)o1	-23.4	41.7*
O=C(Nn1cnnc1)c1csc2ccccc12	-2.4	9.4
COC(=O)C1=C(C)Nc2nnnn2C1c1cccnc1 (stereo unspecified)	-13.3	4.5
CCCn1c(=O)c2ccccc2n2c(SCC(=O)NCc3cccs3)nnc12	78.9*	4.0
CCCCNC(=O)OCCNC(=O)Oc1cccc(C)c1	-1.3	15.4
COc1ccccc1-c1c(C(F)(F)F)oc2cc(OC(=O)c3cccc([N+](=O)[O-])c3C)ccc2c1=O	23.1	6.4
COc1ccc(C)cc1N(CC(=O)NC1CCCC1)C(=O)CCC(=O)Nc1cc(C)on1	-9.3	9.6
CCSc1nc2ccccc2n1CCC(=O)O	4.0	2.0
Cc1ccc2oc(=O)c(/C=C(\O)CC(C)C)nc2c1	·	6.7
COc1ccc(OC)c(NC(=S)NN2CCOCC2)c1	-21.4	57.4*
Cc1cc(S(=O)(=O)NCCN2CCOCC2)c(C)s1	65.4*	-0.5
COc1ccc(NC(=O)Cn2nnc(-c3ccccc3NC(=O)C3CC3)n2)cc1	·	5.9
COC(=O)c1ccc(C(=O)OC)c(NC(=O)CN(C)Cc2ccccc2)c1	·	8.1
O=C(Nc1ccc(N2CCCCC2)c(Cl)c1)c1cccnc1	-10.0	60.9*
Cc1ccc(-n2nc3c(c2NC(=O)c2ccc(Br)o2)CSC3)c(C)c1	-15.4	11.8
CCCCOC(=O)Nc1nnc(CCc2ccccc2)s1	4.1	50.5*
Cc1scc(C(=O)Nn2cnnc2)c1-c1ccccc1	4.8	41.4*
COC(=O)CCn1nnc(-c2ccc(C)cc2)n1	0.9	4.8
SMILES	cytoskel mod	Measles CPE
C/C=C/C(=O)OCC(=O)Nc1c(Cl)cccc1Cl	7.2	29.8*
CCOCC(=O)Nc1cc(C(=O)OC)cc(C(=O)OC)c1	·	3.3
CC(=O)N(C)C1=C(O)c2ccccc2C(=O)C1=O	21.7	39.2*
O=C(NCCC1=CCCCC1)C1CCN(C(=O)c2ccc(Br)cc2)CC1	·	30.3*
COc1ccc(CNC(=O)C(c2ccco2)N(Cc2cccs2)C(=O)Cc2cccs2)cc1 (stereo unspecified)	3.3	7.4
O=C(Nc1ccccc1)c1ccc(S(=O)(=O)N2CCOCC2)cc1	12.8	14.0
C=CCNC(=O)c1cc(-c2ccc(Br)cc2)on1	-15.6	63.1*
Cc1cccc(C)c1-n1nnnc1C1(Nc2ccccc2)CCCCC1	-4.0	21.0
Cc1cccc(NC(=S)NNC(=O)Cc2ccccc2)c1	·	3.4
CCSc1nc2c(c(=O)n1CC)SC(C)C2 (stereo unspecified)	·	3.4
COc1nc(N)c(S(=O)(=O)c2ccc(C)cc2)cc1C#N	-44.5	3.1
CCc1nnc(NS(=O)(=O)c2ccc(NC(=S)NC(=O)c3ccc(OC)cc3)cc2)s1	·	13.9
COCCCNC(=S)NC1CC2CCCC(C1)N2Cc1ccco1 (stereo unspecified)	67.9*	10.5
CCc1c(C)sc(NC(=O)c2ccco2)c1C(=O)N1CCCCC1	-4.6	37.5*
N#CC12CCCCC1CC1CCCCC1(C#N)N2Cc1cccnc1 (stereo unspecified)	-9.8	112.9*
CC(NC(=O)COC(=O)CC(c1ccccc1)c1ccccc1)c1ccccc1 (stereo unspecified)	·	4.3
COc1cc(NC(=O)c2ccc3c(c2)OCO3)ccc1NC(=O)c1ccco1	3.2	5.2
CCCCn1c(SCC(=O)Nc2nnc(CC)s2)nc2c1c(=O)n(C)c(=O)n2C	6.1	7.6
CCOC(=O)c1cc[n+](CC(=O)c2ccc(F)cc2)cc1	·	10.2
O=C(O)c1cccnc1SCC(=O)N1CCCCCC1	-13.2	0.7
CC1(c2cccc3ccccc23)NC(=O)N(CC(=O)NC2CCS(=O)(=O)C2)C1=O (stereo unspecified)	·	4.7
COc1ccc(C2C(C(N)=O)=C(C)Nc3nc(-c4ccccc4)nn32)cc1OC (stereo unspecified)	-3.2	9.6
Nc1nc(CSc2ccccn2)nc(Nc2ccccc2)n1	-9.8	1.3
c1ccc(COc2ccc(CNCc3cccs3)cc2)cc1	10.7	14.7
O=C(CSCc1c(Cl)cccc1Cl)Nc1ccc2c(c1)OCCO2	·	5.2
O=C(CC1C(=O)NCCN1C(=S)Nc1ccccc1)Nc1ccc2c(c1)OCCO2 (stereo unspecified)	-33.0	5.6
COc1ccc(CCNC(=O)C2CCN(S(=O)(=O)c3ccc(OC)c(OC)c3)CC2)cc1	-19.3	16.0
CCc1c(C)nc2[nH]nc(NC(=O)C(F)(F)F)n2c1=O	31.7	51.0*
O=C(O)CN1C(=O)C2(OCCCO2)c2ccccc21	-8.0	4.6
